Results from the supplement of paper PMC12636033.
± gives the standard deviation of the averaged measurements. Over roughly 33,000 sequences, “E-score (rank enrichment, -0.5 to 0.5)” has its median near -0.0068; the highest 2% begin near 0.24. For the sample, the highest values were picked, then their nearest neighbours and some sequences at random.

These sequences were tested on muMax20 (Max(13-93) K31hArg/K57hArg, M65Nle) (assay: PBM 8-mer E-score (E-score (rank enrichment, -0.5 to 0.5)); higher = stronger preferential binding).
Experimental: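 Protein binding microarray (universal PBM chip covering all 10-mers in fixed probe flanks) with chemically synthesized human Max(13-93) bHLH-LZ analogs (not full-length Max) bearing noncanonical residues (hArg, Tha, Aib, Nle at 65) and aromatic Cys staples. Read-out per 8-mer (and its reverse complement): E-score (rank-based enrichment, -0.5 to 0.5) and Z-score of median probe intensity.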

| Sequence | PBM 8-mer E-score |
| --- | --- |
| TAGTAACA | 0.239 ± 0.066 |
| AAATTATG | 0.211 ± 0.015 |
| ATTATACG | 0.0459 ± 0.063 |
| CCGTGACA | 0.0799 ± 0.03 |
| GGAAAGGA | -0.246 ± 0.099 |
| AGCCGTTG | -0.0362 ± 0.068 |
| ACATGTCT | 0.183 ± 0.035 |
| CCGTGTTC | 0.00613 ± 0.046 |
| AAACTTTA | 0.2 ± 0.068 |
| ACATATAG | 0.0848 ± 0.12 |
| ATACCCCG | -0.0795 ± 0.096 |
| AATATGTG | 0.28 ± 0.094 |
| GAAGGTGC | -0.0729 ± 0.043 |
| TTAATAAA | 0.238 ± 0.028 |
| ATACAAAT | 0.273 ± 0.038 |
| ATTAGTAA | 0.246 ± 0.00033 |
| ACACACGA | 0.188 ± 0.037 |
| CGTGAAAA | 0.213 ± 0.11 |
| AGTTGCAG | 0.0866 ± 0.039 |
| CTACATTC | 0.0325 ± 0.15 |
| GTTATACA | 0.195 ± 0.095 |
| CCACGCGA | 0.0738 ± 0.016 |

| Sequence | PBM 8-mer E-score |
| --- | --- |
| AAGATAAG | 0.15 ± 0.031 |
| AAAAAGAT | 0.24 ± 0.03 |
| GTACCATA | 0.0347 ± 0.038 |
| CATTATAA | 0.0818 ± 0.00099 |
| GATATTAA | 0.134 ± 0.028 |
| GATAACAA | 0.0646 ± 0.12 |
| GGAATAGA | 0.0778 ± 0.075 |
| CCTGATTA | 0.14 ± 0.042 |
| CCTAGACA | -0.0468 ± 0.14 |
| ACCAACAT | 0.0339 ± 0.18 |
| AAGATATA | 0.26 ± 0.041 |
| GAACGGAA | -0.0438 ± 0.095 |
| ACGCACAT | 0.277 ± 0.039 |
| ATCTGACG | -0.0395 ± 0.07 |
| GTGTATTA | 0.277 ± 0.0053 |
| GTGGAAAC | 0.119 ± 0.033 |
| ATGATATG | 0.21 ± 0.12 |
| ACTCCATC | -0.129 ± 0.053 |
| GAAATGTA | 0.0974 ± 0.0077 |
| AATTGGGT | 0.181 ± 0.051 |
| ATTGTATG | 0.139 ± 0.039 |
| CCAGGAAC | -0.286 ± 0.11 |

| Sequence | PBM 8-mer E-score |
| --- | --- |
| AGGACCGC | 0.0155 ± 0.085 |
| TCGAGAGA | -0.0503 ± 0.027 |
| GTAAGGCA | 0.203 ± 0.12 |
| AAAAATAT | 0.229 ± 0.035 |
| CAGTCACC | -0.064 ± 0.14 |
| AAATGTGT | 0.175 ± 0.1 |
| CCGACGTC | -0.172 ± 0.09 |
| AATAATCA | 0.08847 ± 8.5e-05 |
| CTGTAGAA | 0.031 ± 0.018 |
| CATTATTC | 0.104 ± 0.032 |
| CCATATCA | 0.0749 ± 0.018 |
| ACTGTTCC | -0.187 ± 0.12 |
| ACGTATTA | 0.25 ± 0.076 |
| CGACAGCG | -0.213 ± 0.1 |
| CGCGTGAA | 0.00405 ± 0.02 |
| TAAATATA | 0.246 ± 0.014 |
| ATTATAAG | 0.115 ± 0.13 |
| CTCTCCCA | 0.00928 ± 0.07 |
| ATGTAACG | 0.122 ± 0.029 |
| ATGTAAAG | 0.244 ± 0.038 |
| ACCATGTA | 0.0719 ± 0.046 |
| ACCACCCC | -0.0712 ± 0.063 |

| Sequence | PBM 8-mer E-score |
| --- | --- |
| GATAGTAA | 0.0883 ± 0.11 |
| AATGTCAT | 0.0752 ± 0.093 |
| ATCAGCGC | -0.0642 ± 0.0034 |
| ACATATGG | 0.12 ± 0.078 |
| AACACGGG | 0.0469 ± 0.0099 |
| GTCCCTCA | -0.00891 ± 0.083 |
| ACAACAAA | 0.163 ± 0.0084 |
| ATCAACAA | 0.101 ± 0.048 |
| AATTTTCG | 0.0133 ± 0.1 |
| CGCTGATA | -0.0375 ± 0.12 |
| ATTAATGG | 0.0317 ± 0.074 |
| GCATTTAA | 0.0477 ± 0.11 |
| AAATCACA | 0.203 ± 0.026 |
| CAGAGTGA | 0.00192 ± 0.0028 |
| AAACAAAT | 0.284 ± 0.031 |
| AACGCTAG | -0.145 ± 0.08 |
| CACCCCAA | 0.206 ± 0.015 |
| GTCTCTGA | -0.161 ± 0.093 |
| AAGTAGCC | -0.0862 ± 0.0056 |
| GAAACATA | 0.249 ± 0.1 |
| GACACCAA | -0.0812 ± 0.037 |
| CCACGTGC | 0.463 ± 0.03 |

| Sequence | PBM 8-mer E-score |
| --- | --- |
| AGCACTAG | 0.0808 ± 0.12 |
| ACAAAAAG | 0.125 ± 0.074 |
| CATCCGGC | -0.291 ± 0.032 |
| ACCCCGCC | 0.27 ± 0.04 |
| CTACCTGC | -0.0986 ± 0.014 |
| AATAGTAG | 0.0461 ± 0.02 |
| TCATACGA | 0.2 ± 0.064 |
| AATATTAC | 0.281 ± 0.066 |
| GATAGCGA | -0.086 ± 0.082 |
| GCGTGCAA | 0.0854 ± 0.022 |
| ACAATAAT | 0.286 ± 0.0027 |
| AACGCGGC | -0.118 ± 0.16 |
| ACATGTGG | 0.335 ± 0.035 |
| AGATGTAT | 0.177 ± 0.041 |
| TCATAGCA | 0.108 ± 0.0018 |
| CAAGGATA | 0.00143 ± 0.082 |
| AACCGCAC | 0.0872 ± 0.056 |
| AATCAGCA | 0.0143 ± 0.044 |
| AATACATG | 0.205 ± 0.015 |
| ACAAATCA | 0.237 ± 0.12 |
| GATACAAA | 0.0222 ± 0.023 |
| GGTATACA | 0.109 ± 0.022 |
